Source: PubChem BioAssay (NCATS)
Several values for one entry are separate records, joined by “and”; a condition that tells them apart may be missing. Identical values can stand only once. Results filed as inconclusive are left out. Activity calls are given as the source filed them. Unless noted, calls follow the shape of the dose curve; as a rule, active = well fitted curve in the direction sought with a large enough effect; inconclusive = small, poorly fitted or top-dose-only effect, or another doubt; inactive = no such curve, though single readings can be large; an effect the other way counts as inactive or inconclusive.

How the values were obtained:
[1] = qHTS assay for environmental chemicals that activate the Aryl hydrocarbon Receptor (AhR) signaling pathway (AID 651777); conditions: 1A2-DRE human hepatoma cells, luciferase, 24 h; hits give high values; also: % of control where 0% means no effect; nearly all actives have a fitted effect of over 15% in size
Procedure, shortened: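 Following a 24 hr incubation with test chemicals at 37 C and 5% CO2, 1A2-DRE human hepatoma cells received One-Glo reagent; after 30 min at room temperature, luciferase output reflected CYP1A2 induction via AhR.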

[2] = target: Peroxisome proliferator-activated receptor alpha (Homo sapiens) (UniProt Q07869); assay: qHTS assay for small molecule agonists of the peroxisome proliferator-activated receptor alpha (PPARalpha) signaling pathway (AID 651778); conditions: PathHunter PPARalpha complementation, chemiluminescence, 6 h; hits give high values; also: % of control where 0% means no effect
Procedure, shortened: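 Chemiluminescence from complemented enzyme reported PPARalpha activation in cells after 6 hr of compound treatment at 37 C. The detection reagent was incubated for 60 min at room temperature, and compounds were scored as agonists.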

[3] = qHTS assay for small molecule agonists of the antioxidant response element (ARE) signaling pathway measured by Nrf2-dependant transcriptional activity (AID 720636; active = well fitted curve in the direction sought with a large enough effect in the repeat runs; an effect the other way counts as inactive or inconclusive;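 also: HepG2 cells with an ARE-driven luciferase reporter; % of control where 0% means no effect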); conditions: ARE-luc HepG2, Nrf2 luciferase reporter, 16 h; series mostly up to 92.4 µM
Procedure, shortened: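 ONE-Glo luminescence, read 30 min after reagent addition at room temperature, reflected ARE reporter activity in HepG2 cells that had been incubated with compound for 16 hr at 37 C in 1% dialyzed FBS.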

[4] = qHTS assay for small molecule antagonists of the retinoid-related orphan receptor gamma (ROR-gamma) signaling pathway - cell viability counter screen (AID 720652; active = well fitted curve in the direction sought with a large enough effect in the repeat runs; an effect the other way counts as inactive or inconclusive;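 also: CHO reporter cells with doxycycline-induced ROR-gamma expression; compound exposure lasted 16 hr before ATP read; % is scaled to controls: 0 for no effect and ±100 for the full control effect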); conditions: RORgamma reporter cell line viability counter screen; series mostly up to 92.2 µM
Procedure, shortened: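 Cytotoxicity counter screen: intracellular ATP (CellTiter-Glo luminescence) measured in the doxycycline-induced CHO RORE-luciferase reporter line after 16 hr compound exposure at 37 C, 5% CO2.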

[5] = qHTS assay for small molecule agonists of the antioxidant response element (ARE) signaling pathway measured by Nrf2-dependant transcriptional activity - cell viability counter screen (AID 720653; active = well fitted curve in the direction sought with a large enough effect in the repeat runs; an effect the other way counts as inactive or inconclusive; also: % is scaled to controls: 0 for no effect and ±100 for the full control effect); conditions: ARE-bla HepG2 viability, CellTiter-Glo ATP luminescence, 16 h; hits give low values
Procedure, shortened: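 Cytotoxicity counter screen: intracellular ATP quantified by CellTiter-Glo luminescence in the same ARE-bla HepG2 plates, after 16 h compound exposure and a 2 h beta-lactamase substrate step.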

[6] = qHTS Assay for Identifying Gametocytocidal Compounds (AID 743244);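 also: % is scaled to controls: 0 for no effect and ±100 for the full control effect; actives lower the fluorescent signal which means gametocytes are killed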; conditions: P. falciparum 3D7 stage III-V gametocytes, alamarBlue, 72 h; max response: hits give low values
Procedure, shortened: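 Viability read-out was resazurin reduction (alamarBlue, 24 h) measured at Ex 525/Em 598 nm. Beforehand, late-stage (III-V) 3D7 P. falciparum gametocytes at 20,000 cells/well were incubated with compound 72 h at 37C under 5% CO2.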

[7] = qHTS assay for cell viability of HEK293 cells (AID 743288); conditions: ATP luminescence (CellTiter-Glo), 18 h, hits give low values; also: % is scaled to controls: 0 for no effect and ±100 for the full control effect; nearly all actives have a fitted effect of over 50% in size
Procedure, shortened: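 HEK293, 18 h, 37 C, ATP luminescence. Cells at 2,000/well were allowed at least 5 h to settle before dosing; CellTiter-Glo developed 30 min at RT.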

[8] = qHTS assay for cell viability of the p53RE-bla HCT-116 cell line (AID 743292); conditions: p53RE-bla HCT-116 viability, ATP luminescence, 16 h; series mostly up to 95 µM; also: % is scaled to controls: 0 for no effect and ±100 for the full control effect; nearly all actives have a fitted effect of over 55% in size
Procedure, shortened: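 After plating at 4,000 cells per well and a 5 h rest at 37 C, HCT-116 cells carrying p53RE-bla received test chemicals in DMSO. Sixteen hours later at 37 C, CellTiter-Glo was added and luminescence recorded following 30 min at room temperature.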

[9] = target: Nuclear receptor ROR-gamma (Homo sapiens) (UniProt P51449); assay: qHTS assay for small molecule antagonists of the retinoid-related orphan receptor gamma (ROR-gamma) signaling pathway (AID 651802); conditions: ROR-gamma antagonist cell reporter assay; series mostly up to 92.2 µM;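 also: CHO cells with doxycycline-induced ROR-gamma expression; luciferase reporter luminescence driven by ROR response element; % is scaled to controls: 0 for no effect and ±100 for the full control effect; nearly all actives have a fitted effect of over 60% in size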
Procedure, shortened: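 Luminescence (One-Glo, 30 min RT) measured 16 h after compound addition and doxycycline induction at 37C. Reporter: RORE-luciferase under TET-inducible ROR-gamma in CHO cells.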

Chain of Peroxisome proliferator-activated receptor alpha (Homo sapiens) (Q07869 whole entry, looked up): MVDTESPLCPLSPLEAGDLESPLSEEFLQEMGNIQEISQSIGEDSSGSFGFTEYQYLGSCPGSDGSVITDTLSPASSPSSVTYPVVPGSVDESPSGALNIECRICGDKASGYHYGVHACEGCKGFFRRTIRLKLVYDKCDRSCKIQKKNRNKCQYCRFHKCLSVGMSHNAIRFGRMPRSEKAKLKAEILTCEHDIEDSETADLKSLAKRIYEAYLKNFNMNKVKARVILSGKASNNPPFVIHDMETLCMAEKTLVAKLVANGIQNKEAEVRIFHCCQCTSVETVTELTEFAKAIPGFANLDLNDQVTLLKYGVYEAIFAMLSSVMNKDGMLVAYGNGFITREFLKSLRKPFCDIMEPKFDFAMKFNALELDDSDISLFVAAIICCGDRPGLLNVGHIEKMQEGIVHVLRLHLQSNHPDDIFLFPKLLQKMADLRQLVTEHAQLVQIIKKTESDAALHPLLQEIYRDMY
Chain of Nuclear receptor ROR-gamma (Homo sapiens) (P51449 whole entry, looked up): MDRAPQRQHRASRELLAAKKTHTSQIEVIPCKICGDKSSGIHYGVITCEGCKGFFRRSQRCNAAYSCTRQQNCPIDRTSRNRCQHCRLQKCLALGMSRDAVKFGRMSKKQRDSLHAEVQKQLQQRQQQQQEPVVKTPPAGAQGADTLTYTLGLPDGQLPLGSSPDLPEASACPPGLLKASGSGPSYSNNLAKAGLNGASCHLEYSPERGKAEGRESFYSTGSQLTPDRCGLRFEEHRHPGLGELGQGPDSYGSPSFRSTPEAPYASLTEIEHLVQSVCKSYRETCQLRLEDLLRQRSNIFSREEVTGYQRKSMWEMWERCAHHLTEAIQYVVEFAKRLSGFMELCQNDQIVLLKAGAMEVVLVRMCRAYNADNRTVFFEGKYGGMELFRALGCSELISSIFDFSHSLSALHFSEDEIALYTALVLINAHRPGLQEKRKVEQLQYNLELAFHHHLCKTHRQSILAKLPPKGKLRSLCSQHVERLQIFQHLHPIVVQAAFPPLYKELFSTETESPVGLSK

C=CCNC(N)=S
inactive: activation [1] 0.627% | max response [2] -1.33% | outcome [3] | outcome [4] | max response [5] 0.701% | max response [6] 5.17% | max response [7] -7.7% | outcome [8]

CC1CC(OC(=O)c2ccccc2O)CC(C)(C)C1 (centres undefined)
inactive: activation [1] 2.34% | max response [2] -1.84% | outcome [3] | outcome [4] | max response [5] 0.684% | max response [6] -1.2% | max response [7] -5.44% | outcome [8]

CN(C(=O)c1c(O)c2ccccc2n(C)c1=O)c1ccccc1
inactive: max response [6] -2.29%

CC(=O)Nc1ccccc1
inactive: activation [1] -1.4% | max response [2] -5.14% | outcome [3] | outcome [4] | max response [5] -3.41% | max response [6] 9.51% | max response [7] -0.588% | outcome [8]

C[C@H]1COc2c(C3(N)CC3)c(F)cc3c(=O)c(C(=O)O)cn1c23
inactive: max response [6] -1.28%

COC(=O)c1ccc(O)cc1
inactive: activation [1] 7.25% | max response [2] -1.49% | max response [5] -3.37% | max response [6] -9.3% | max response [7] 1.25% | outcome [8]

CCN(CC)C(=O)c1cccc(C)c1
inactive: activation [1] -1.83% and 2% | max response [2] -2.42% and -0.716% | outcome [9] | outcome [3] | outcome [4] | max response [5] -1.02% and 2.48% | max response [6] 18.7% | max response [7] 4.9% and -5.34% | outcome [8]

O=C(c1ccccc1)C(O)c1ccccc1 (centres undefined)
inactive: activation [1] -1.25% and 2.53% | max response [2] -1.85% and -1.14% | outcome [9] | outcome [3] | outcome [4] | max response [5] -4.04% and -7.26% | max response [7] 0.203% and -6.25% | outcome [8]
